Screens as filed in PubChem BioAssay.
FBW7 activator = FBW7 E3 ligase activators, primary screen, biochemical, AlphaScreen, human. hit rate 0.13% among 650,000. normalized activity (activation), % at 26.1 µM. AID 1259310, 2017. AlphaScreen FBW7–phospho-cyclin E peptide binding, activator screen; in the data active means normalized activity above about 1.9%;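 further: purified mutant Fbw7 with reduced substrate affinity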
GPR151 activ = activators of human GPR151, primary screen, cell-based, PathHunter beta-arrestin, luminescence; G-protein coupled receptor 151 (Homo sapiens), Q8TDV0; PathHunter beta-arrestin GPR151 cells; activation, % at 11.2 µM; hit rate 1% among 650,000; AID 1508602, 2020; in the data active means activation above about 4.9%
MITF inh = MITF inhibitors, primary screen, biochemical, AlphaScreen, human | AlphaScreen MITF homodimerization, bead proximity signal | hit rate 0.91% among 650,000 | Microphthalmia-associated transcription factor (Homo sapiens), O75030 | AID 1259374, 2018 | inhibition, % at 2.6 µM; in the data active means inhibition above about 50%
TEAD-YAP inh = TEAD-YAP interaction inhibition, primary screen, TEAD-YAP interaction inhibitor project, luminescence, HEK-TIYL cells | TEAD-Gal4/YAP UAS-luciferase luminescence | inhibition, % at 9.12 µM | hit rate 1.4% among 640,000 | AID 1259422, 2018; in the data active means inhibition above about 32%
GPR151 confirm = GPR151 activators, triplicate retest, confirmation, cell-based, PathHunter beta-arrestin, luminescence. shares compounds with GPR151 activ. GPR151 PathHunter beta-arrestin cells, 90 min; % of EA-reagent control over plate median. activation, % at 11.2 µM. 6,700 tested, under 10 active;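 active means mean percent activation across replicates above the confirmation screen cutoff of 4.91%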
GPR119 ag = GPR119 activators in beta-arrestin cells, counter-screen for GPR151 activator project, cell-based, PathHunter beta-arrestin, luminescence, triplicate; AID 1508611, 2020; 90 min; 0 = compound-well median, 100 = enzyme-acceptor control; shares compounds with GPR151 activ; hit rate 0.3% among 6,700; activation, % at 11.2 µM;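 active means mean percent activation in the counterscreen above 29.09%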;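 further: counterscreen on off-target GPR119 to flag nonselective hits from the GPR151 activator screen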
Target sequence (Q8TDV5 whole entry, looked up): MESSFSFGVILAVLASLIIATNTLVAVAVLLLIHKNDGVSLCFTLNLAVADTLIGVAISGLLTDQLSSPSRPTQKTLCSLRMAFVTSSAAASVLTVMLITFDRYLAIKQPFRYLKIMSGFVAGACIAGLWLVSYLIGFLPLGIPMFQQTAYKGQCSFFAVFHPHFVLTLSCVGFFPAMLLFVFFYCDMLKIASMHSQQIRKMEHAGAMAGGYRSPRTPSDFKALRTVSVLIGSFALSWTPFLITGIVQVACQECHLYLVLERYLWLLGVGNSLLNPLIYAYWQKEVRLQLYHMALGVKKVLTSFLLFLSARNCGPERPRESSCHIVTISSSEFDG
Each line names hits and unclear results; the compound was inactive in the other large screens (follow-up assays come after a bar, where shown). This is a sample that favours compounds with a hit; in the whole collection about 3.5% have one here.

CC(=O)c1cccc(-c2ccc(/C=C3\C(=O)NC(=O)C(C#N)=C3C)o2)c1	none
O=C(Nc1ccnn1C1CCN(Cc2ccccc2OCCO)CC1)c1cccc(F)c1	GPR151 activ 5.9 | GPR151 confirm inactive | GPR119 ag inactive
O=C(Nc1nccs1)c1cn(-c2ccccc2)nc1-c1ccc(Br)cc1	none
Cc1ccc(SCC(=O)Nc2cccc3ncccc23)cc1	GPR151 activ 6.0 | GPR151 confirm inactive | GPR119 ag inactive
COc1ccc(NC(C)C(=O)N/N=C/c2ccccc2Cl)cc1 (stereo not drawn)	GPR151 activ 7.3 | GPR151 confirm inactive | GPR119 ag inactive
O=C1CS/C(=N\N=C\c2ccc(O)cc2)N1	GPR151 activ 7.4 | GPR151 confirm inactive | GPR119 ag inactive
COc1ccc(-c2ccc(C(=O)NCc3ccco3)c(N(C)C)n2)cc1	none
O=C(NCCc1ccccc1)C(F)(F)C(F)F	GPR151 activ 19.0 | GPR151 confirm inactive | GPR119 ag inactive
Oc1ccc2ncccc2c1C(Nc1ccccn1)c1ccco1 (stereo not drawn)	GPR151 activ 30.7 | GPR151 confirm inactive | GPR119 ag inactive
COc1ccccc1N1CCN(C2CCCN(Cc3cccn3-c3cccnc3)C2)CC1 (stereo not drawn)	GPR151 activ 7.5 | GPR151 confirm inactive | GPR119 ag inactive
O=C(Nc1nc2c(s1)CCc1ccccc1-2)c1ccco1	none
COc1ccc(NCc2ccc(OC)c(OC)c2OC)cc1Cl	GPR151 activ 7.9 | GPR151 confirm inactive | GPR119 ag inactive
CN(NS(=O)(=O)c1ccc2ccccc2c1)c1ccccc1	GPR151 activ 7.6 | GPR151 confirm inactive | GPR119 ag inactive
CC(C)c1ccc2oc(-c3ccc(Cl)c(NC(=O)COc4ccc(Cl)cc4)c3)nc2c1	none
COc1ccc(C2CC(c3ccccc3OC(F)F)Nc3ncnn32)cc1 (stereo not drawn)	none
CCCCC/C=C/C=C1/C(=O)C=C[C@@H]1C/C=C\CCCC(=O)O	none (no result: FBW7 activator, TEAD-YAP inh)
Cc1cc2ncn(S(=O)(=O)c3ccc(S(=O)(=O)N4CCCCC4)cc3)c2cc1C	GPR151 activ 7.7 | GPR151 confirm inactive | GPR119 ag inactive
CCCOc1ccc(N2C(=O)CC(NCCCc3ccccc3)C2=O)cc1 (stereo not drawn)	GPR151 activ 6.1 | GPR151 confirm inactive | GPR119 ag inactive
Oc1ccc(N2CCN(Cc3nnnn3Cc3ccco3)CC2)cc1	none
O=C(CN1C(=O)[C@H]2CCCN2C(=O)c2ccccc21)Nc1cccc2ccccc12	GPR151 activ 6.8 | GPR151 confirm inactive | GPR119 ag inactive
COc1cccc(OC)c1OCCOc1ccccc1C	none
S=c1nc(Nc2cc(Cl)cc(Cl)c2)c2ccccc2[nH]1	none
C=CCNC(=O)c1ccccc1NC(=O)CN(c1cccc([N+](=O)[O-])c1)S(C)(=O)=O	GPR151 activ 12.9 | GPR151 confirm inactive | GPR119 ag inactive
CN(C)c1ccc(-c2ccc(OC3CCN(S(C)(=O)=O)CC3)cc2)cn1	none
CCOC(=O)C1=CN(C(C)C)C=C(C(=O)OCC)C1c1ccc(OC)cc1OC	GPR151 activ 5.4 | GPR151 confirm inactive | GPR119 ag inactive
O=C(N/N=C\c1cccc([N+](=O)[O-])c1)c1ccc(O)cc1	none
O=C(NC1CC1)c1ccc(-c2nc(NCc3cccc(C(F)(F)F)c3)c3ncn(-c4ccsc4)c3n2)cc1	none
COc1ccccc1N(CC(=O)N(C)C)S(C)(=O)=O	GPR151 activ 6.1 | GPR151 confirm inactive | GPR119 ag inactive
Cc1cnc(-c2ccc(C(=O)N3CCN(C)CC3)cc2)nc1NCCCN1CCCC1=O	none
CCCCc1cc(=O)oc2cc(OCC(=O)c3ccc(F)cc3)ccc12	none
CC(C)C(C)(C#N)NC(=O)COc1cc(Cl)cc(Cl)c1 (stereo not drawn)	none
Cc1sc2nc(Cc3ccccc3)n(C3CCN(C(=O)c4ccco4)CC3)c(=O)c2c1C	none
COc1cc2cc(C#N)c(SCC(=O)NCc3cccs3)nc2cc1OC	none
CN(Cc1cn(-c2ccccc2)nc1-c1ccc(Cl)cc1)C(=O)CCC(=O)O	GPR151 activ 5.6 | GPR151 confirm inactive | GPR119 ag inactive
COc1ccc(-c2noc(CNC(=O)CC3CCCCC3)n2)cc1	none
CC(=O)NC(=O)NC(c1ccccc1)c1cccc(Cl)c1 (stereo not drawn)	GPR151 activ 6.1 | GPR151 confirm inactive | GPR119 ag inactive
O=C(CN(c1ccccc1)S(=O)(=O)c1ccccc1)N1CCN(c2ccccc2)CC1	none
Nc1ccccc1C(=O)NC12CC3CC(CC(C3)C1)C2	none
Cc1ccc(C(CC(=O)N2CCCCC2)c2ccco2)cc1 (stereo not drawn)	none
O=C(c1cc2ccccc2oc1=O)N1CCN(c2ccccc2)CC1	GPR151 activ 6.3 | GPR151 confirm inactive | GPR119 ag inactive
COC(=O)c1[nH]ncc1Br	GPR151 activ 6.1 | GPR151 confirm inactive | GPR119 ag inactive
CCC(=O)Oc1cc2c(C(=O)OC(C)C)c(C)oc2cc1Br	GPR151 activ 8.2 | GPR151 confirm inactive | GPR119 ag inactive
CCCCOC(=O)c1ccc(NC(=O)c2ccc(C3CCCCC3)cc2)cc1	GPR151 activ 7.2, TEAD-YAP inh 32.6 | GPR151 confirm inactive | GPR119 ag inactive
O=C(NC1CC1)c1cncc(-c2ccccc2)c1	none
O=C(NCc1ccc(Cl)cc1)C1C2C=CC3(CN(Cc4ccccc4)C(=O)C13)O2 (stereo not drawn)	GPR151 activ 5.1 | GPR151 confirm inactive | GPR119 ag inactive
CC(C)NC(=O)C(=O)NNC(=O)c1ccc(C(C)(C)C)cc1	GPR151 activ 5.7 | GPR151 confirm inactive | GPR119 ag inactive
Clc1ccccc1OCCN1CCNCC1	GPR151 activ 5.4 | GPR151 confirm inactive | GPR119 ag inactive
CCC(CO)NCc1ccc(OCC(=O)NC(C)c2ccccc2)c(OC)c1 (stereo not drawn)	GPR151 activ 6.0 | GPR151 confirm inactive | GPR119 ag inactive
Cc1cc(N(C)C)nc(NCCNC(=O)/C=C/c2ccccc2)n1	GPR151 activ 5.7 | GPR151 confirm inactive | GPR119 ag inactive
